Assay results taken from PubChem BioAssay (NCI).
This is part of a sample that, as a whole, favours compounds with a hit. Of some 79,000 tested, about 15% had one in any assay. Rule as the data show it: active = growth inhibition above about 70%; inactive = the rest.

What was measured:
[1] = NCI Yeast Anticancer Drug Screen. Data for the rad50 strain (AID 155);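 also: 0% = growth of vehicle-only cultures of the same strain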; settings: S. cerevisiae rad50 strain growth inhibition; at 50.0 µM; stronger effect = higher value
Summary of the method: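 DNA repair mutant yeast, compound exposure, growth read-out; inhibition is taken relative to vehicle.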

[2] = NCI Yeast Anticancer Drug Screen. Data for the mec2-1 strain (AID 157); settings: S. cerevisiae mec2-1 strain, at 50.0 µM, stronger effect = higher value
Summary of the method: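 Strain: mec2-1 (DNA repair/cell cycle alteration). Compound exposure, then growth measured; inhibition expressed relative to vehicle.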

[3] = NCI Yeast Anticancer Drug Screen. Data for the sgs1 mgt1 strain (AID 161);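 also: 0% = growth of cultures given vehicle only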; settings: S. cerevisiae sgs1 mgt1 strain, at 50.0 µM, stronger effect = higher value
Summary of the method: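 Read-out: growth inhibition vs vehicle controls. Cells: mutant yeast strain deficient in DNA damage repair.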

[4] = NCI Yeast Anticancer Drug Screen. Data for the cln2 rad14 strain (AID 165);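 also: 0% = growth equal to vehicle treated cultures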; settings: S. cerevisiae cln2 rad14 strain, at 50.0 µM, stronger effect = higher value
Summary of the method: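 Compounds are applied to the cln2 rad14 yeast strain, and growth is then compared with that of vehicle-treated cultures to give inhibition.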

[5] = NCI Yeast Anticancer Drug Screen. Data for the bub3 strain (AID 167); settings: S. cerevisiae bub3 mutant strain, at 50.0 µM, stronger effect = higher value
Summary of the method: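 In this screen, a yeast mutant lacking normal mitotic checkpoint function is challenged with compound. Relative growth versus vehicle gives the inhibition value.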

[6] = NCI Yeast Anticancer Drug Screen. Data for the mlh1 rad18 strain (AID 175); settings: S. cerevisiae mlh1 rad18 strain growth inhibition; at 50.0 µM; stronger effect = higher value
Summary of the method: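 Read-out is yeast growth inhibition, calculated against vehicle-only controls. The compound was applied to a strain engineered with DNA damage repair alterations.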

Measured: growth inhibition

COc1ccc(C(=O)/C=C/c2cccc3ccccc23)cc1
inactive: [1] 15.4% | [2] 25.7% | [3] 30.9% | [4] -3.85% | [5] 33% | [6] 16.6%

COC(=O)c1nc(=S)[nH]c(C(=O)OC)c1C(=O)c1cccc2ccccc12
inactive: [1] 8.6% | [2] 34.4% | [3] 4.35% | [4] -24.3% | [5] -5.5% | [6] 13.1%

COC(=O)c1ccccc1C1CN=NC12Cc1ccc3c(c1C2=O)CCC3 (stereo not given)
inactive: [1] -0.85% | [2] -3.55% | [3] 1.75% | [4] -7.3% | [5] 7.1% | [6] 16.7%

O=C(NCCCN1CCN(CCCNC(=O)Nc2ccc(Br)cc2)CC1)Nc1ccc(Br)cc1
inactive: [1] 27.7% | [2] 10.8% | [3] 38.4% | [4] 12.2% | [5] -1.5% | [6] 23.4%

COc1ccc2cc(C(C)C(=O)N3C(=O)OCC3(C)C)ccc2c1 (stereo not given)
inactive: [1] 19.4% | [2] -11.3% | [3] 30.4% | [4] -13.7% | [5] -8.75% | [6] 9.95%

CCC(C)c1cc(C(C)(C)C)cc(-n2nc3ccccc3n2)c1OS(=O)(=O)c1cccc(N)c1 (stereo not given)
inactive: [1] -4.4% | [2] -27.1% | [3] -12.8% | [4] 2.7% | [5] -16.9% | [6] -22%

CC(C)CCOC(=O)NC1c2ccccc2Oc2ccccc21
inactive: [1] -10% | [2] 3.55% | [3] 3.65% | [4] 18% | [5] 0.1% | [6] -1.3%

Cc1c(O)c2c(c(O)c1Cc1ccc(C#N)cc1)C(=O)c1ccccc1C2=O
inactive: [1] -4.5% | [2] 31.4% | [3] 17.9% | [4] -4.25% | [5] -1.95% | [6] -0.9%

COc1cc(/C=C/C(=O)N[C@@H]2C(=O)N3[C@@H]2SC(C)(C)[C@@H]3C(=O)O)ccc1O
inactive: [1] -7.45% | [2] -11.2% | [3] -7.9% | [4] -1.55% | [5] -15.2% | [6] 6.65%

Cc1ccc(NC(=O)CCC(=O)O)cc1Cl
inactive: [1] -19.9% | [2] -15.9% | [3] -4.25% | [4] -27.2% | [5] -10.9% | [6] -16.2%

CCOC(=O)/C=C/C(=O)N1CCN(C(=O)/C=C/C(=O)OCC)C(C)C1 (stereo not given)
inactive: [1] -3.3% | [2] -40.8% | [3] -6.7% | [4] 4.25% | [5] -41.5% | [6] -15.9%

CC(=N\NS(=O)(=O)c1ccc(C)cc1)/C(C)=N/NS(=O)(=O)c1ccc(C)cc1
inactive: [1] 25.3% | [2] -1.9% | [3] 12.8% | [4] 0.85% | [5] 0.95% | [6] -8.3%

O=C(OCC1OCOC(COC(=O)c2ccccc2)C(OC(=O)c2ccccc2)C1OC(=O)c1ccccc1)c1ccccc1 (stereo not given)
inactive: [1] 9.85% | [2] 8.35% | [3] -4.6% | [4] -13.8% | [5] -0.65% | [6] 19.6%

CC(=O)N1CN=C2Sc3ccccc3N2C1
inactive: [1] 4.05% | [2] 0.2% | [3] 8.45% | [4] -16% | [5] 13.2% | [6] 18.5%

CC(=O)N(c1ccccc1)c1ccccc1
inactive: [1] 12.8% | [2] 13.2% | [3] 2.6% | [4] 6.05% | [5] -0.2% | [6] 4.1%

COc1ccc(CC(=O)NCCc2ccc(OC)c(OC)c2OC)cc1
inactive: [1] 8.95% | [2] -34.7% | [3] -30% | [4] 8.3% | [5] -10.7% | [6] -32.8%

COc1ccc(OC)c(/C=C/C(=O)NC(CO)CSCSC)c1 (stereo not given)
inactive: [1] -0.35% | [2] 4.75% | [3] -3.9% | [4] -10.8% | [5] 21.5% | [6] -24.4%

O=C(O)CN1C(=O)NC(C2CC2)(C2CC2)C1=O
inactive: [1] -3.15% | [2] -7.15% | [3] -12.8% | [4] -23.2% | [5] 8.85% | [6] 6.6%

CNC(=O)CCCCC(=O)NC
inactive: [1] -5.65% | [2] -7.9% | [3] -2.7% | [4] 6.15% | [5] -10.8% | [6] -19.2%

O=C(OCC1OC(n2nc(SCc3ccccc3)c(=S)[nH]c2=O)C(OC(=O)c2ccccc2)C1OC(=O)c1ccccc1)c1ccccc1 (stereo not given)
inactive: [1] 1.05% | [2] 0.35% | [3] 14.2% | [4] -46.9% | [5] -5.7% | [6] 31.8%

COc1c(-c2ccccc2)c(=O)n2c3cc(C)c(C)cc3n(C)c2c1C#N
inactive: [1] -13.4% | [2] -0.4% | [3] 18.5% | [4] -13.9% | [5] -31.1% | [6] -2.85%

Cc1cc(C)[n+](C)c(/C=C/c2cccc([N+](=O)[O-])c2)n1
inactive: [1] 6.55% | [2] -6.95% | [3] 4.85% | [4] 16.4% | [5] 3.4% | [6] 11.1%

CCOC(=O)c1c(N)[nH]c(SSc2[nH]c(N)c(C(=O)OCC)c2C(=O)OCC)c1C(=O)OCC
inactive: [1] 25.6% | [2] 3.85% | [3] 30.3% | [4] 13.7% | [5] 17.8% | [6] 20.3%

COC(=O)C(C)CN1CCCCC1 (stereo not given)
inactive: [1] 20.1% | [2] 6.2% | [3] 22.1% | [4] -6.45% | [5] 31.9% | [6] 19.9%

COc1cc(C(=O)C/C(CCC(=O)Nc2ccc(Cl)cc2Cl)=N/NC(=O)C(N)=O)ccc1O
inactive: [1] -12.8% | [2] -2.45% | [3] -34.8% | [4] 22.4% | [5] -1.45% | [6] -20.4%

CCCCCNC(=O)c1ccc(C)cc1
inactive: [1] 2.5% | [2] -4.15% | [3] 1.05% | [4] -12.6% | [5] -10.8% | [6] -70%

CC[N+](C)(CC)CCOC(=O)C(c1ccccc1)C(O)C1CC=CCC1 (stereo not given)
inactive: [1] 7.15% | [2] -6.3% | [3] -5.65% | [4] -30.6% | [5] -1.45% | [6] 2.3%

C[N+]1(C)CCC(c2ccccc2)(c2ccccc2)/C(=C2/C(=O)C(c3ccccc3)(c3ccccc3)CC[N+]2(C)C)C1
inactive: [1] -4.55% | [2] -7.9% | [3] 0.75% | [4] 35% | [5] -32% | [6] -20.8%

COc1ccccc1NC1Oc2cc3c(cc2C(c2cc(OC)c(OC)c(OC)c2)C1C)OCO3 (stereo not given)
inactive: [1] -16.4% | [2] -26.1% | [3] -1.25% | [4] -0.85% | [5] -2.8% | [6] -5.35%

CC(O)(CNS(=O)(=O)c1ccccc1)c1ccccc1 (stereo not given)
inactive: [1] 14.2% | [2] 8.8% | [3] 0.6% | [4] -36.9% | [5] -31.2% | [6] -16.6%

O=CN(C1CCCCC1)C1CCCCC1
inactive: [1] 14.6% | [2] 15.6% | [3] 11% | [4] 8.8% | [5] 1.5% | [6] 0%

[N-]=[N+]=NS(=O)(=O)CCc1ccc(Cl)cc1
inactive: [1] 4.55% | [2] -3.95% | [3] -12.4% | [4] -55% | [5] -17.9% | [6] 4.85%

COc1cccc(Oc2cccc[n+]2CC(C)=O)c1
inactive: [1] -57.5% | [2] -10.3% | [3] 3.75% | [4] 8.4% | [5] 0.3% | [6] 1.15%

c1ccc(-c2ccc(-c3ccccc3)cc2)cc1
inactive: [1] -14.5% | [2] -9.4% | [3] -15.1% | [4] -15.2% | [5] 18.6% | [6] -30.9%

OC1c2ccccc2-c2ccccc21
inactive: [1] 35.6% | [2] 0.95% | [3] -15.4% | [4] -22.3% | [5] 6.8% | [6] 25.2%

O=C(Cc1ccccc1)c1ccc(N2CCOCC2)cc1
inactive: [1] 21.5% | [2] -19.2% | [3] 11.5% | [4] 13.2% | [5] 26.1% | [6] 25.7%

CC[N+](CC)(CC)C[Si](C)(C)C
inactive: [1] 5.05% | [2] 5.7% | [3] 12.1% | [4] 2.4% | [5] 12% | [6] -6%

Cc1ccc2c(c1)[nH]c(=S)n2C=C1C(=O)NC(=O)NC1=O
inactive: [1] -6.3% | [2] -27.9% | [3] -38% | [4] -10.6% | [5] -7.35% | [6] -15.4%

Nc1nc(N)c(N=Nc2ccc(Cl)cc2Cl)c(=O)[nH]1
inactive: [1] 18.6% | [2] -2.6% | [3] -6.45% | [4] 15.6% | [5] 14.8% | [6] 2.75%

CC(=O)C(CCCCCCCCCCC(C(C)=O)C(C)=O)C(C)=O
inactive: [1] -9.3% | [2] -2.75% | [3] -5.05% | [4] -38.6% | [5] -6% | [6] -10.2%
